Measurements from PubChem BioAssay (NCI).
Compounds without any hit were thinned out: in the full panel of roughly 79,000, 15% have a hit. Active and inactive are the calls of the source. Rule as the data show it: active = growth inhibition above about 70%; inactive = the rest.

How the values were obtained:
[1] = NCI Yeast Anticancer Drug Screen. Data for the rad52 strain (AID 147);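 also: 0% = growth of vehicle-treated control cultures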; settings: S. cerevisiae rad52 mutant growth inhibition, active compounds read high
In short: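 Inhibition of yeast growth, referenced to vehicle controls, was the measured output for a strain with defective DNA damage repair.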

[2] = NCI Yeast Anticancer Drug Screen. Data for the wt1 strain (AID 149);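 also: 0% = growth of vehicle-treated wt1 cultures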; settings: S. cerevisiae wt1 strain (SPY 50644) growth inhibition, active compounds read high
In short: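 The wt1 strain was treated with compounds, and growth was compared with vehicle-treated cultures to give inhibition.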

[3] = NCI Yeast Anticancer Drug Screen. Data for the rad50EPP+ strain (AID 151);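 also: 0% = growth of vehicle-treated control cultures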; settings: S. cerevisiae rad50 mutant strain, active compounds read high
In short: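 Genetically defined yeast (rad50EPP+, DNA damage repair alteration) is grown with compound, and inhibition of growth is expressed relative to vehicle-treated controls.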

[4] = NCI Yeast Anticancer Drug Screen. Data for the rad50 strain (AID 155);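 also: 0% = growth of vehicle-only cultures of the same strain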; settings: S. cerevisiae rad50 strain growth inhibition, active compounds read high
In short: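 Cells are treated with compound, grown, and their growth is then scored against vehicle-only cultures of the same repair-deficient yeast strain.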

[5] = NCI Yeast Anticancer Drug Screen. Data for the mec2-1 strain (AID 157); settings: S. cerevisiae mec2-1 strain, active compounds read high
In short: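 Each compound was tested on mec2-1 yeast, a strain altered in DNA damage repair or cell cycle control. Growth inhibition is reported relative to vehicle.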

[6] = NCI Yeast Anticancer Drug Screen. Data for the rad14 strain (AID 159);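 also: 0% = growth of vehicle-treated control cultures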; settings: S. cerevisiae rad14 strain growth inhibition, active compounds read high
In short: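 Readout: yeast growth inhibition, referenced to vehicle-only cultures. Strain bears a defined alteration in DNA damage repair.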

[7] = NCI Yeast Anticancer Drug Screen. Data for the sgs1 mgt1 strain (AID 161);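 also: 0% = growth of cultures given vehicle only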; settings: S. cerevisiae sgs1 mgt1 strain, active compounds read high
In short: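 Read-out: growth inhibition vs vehicle controls. Cells: mutant yeast strain deficient in DNA damage repair.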

[8] = NCI Yeast Anticancer Drug Screen. Data for the CLN2oe strain (AID 163);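 also: 0% = growth of vehicle-only control cultures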; settings: S. cerevisiae CLN2oe strain, active compounds read high
In short: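 First, the altered yeast strain was treated with each compound; second, its growth was measured; finally, inhibition was derived by comparison with vehicle controls.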

[9] = NCI Yeast Anticancer Drug Screen. Data for the cln2 rad14 strain (AID 165);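 also: 0% = growth equal to vehicle treated cultures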; settings: S. cerevisiae cln2 rad14 strain, active compounds read high
In short: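 Test compounds were added to cln2 rad14 yeast cultures; inhibition of growth was then determined by comparison with vehicle treatment.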

[10] = NCI Yeast Anticancer Drug Screen. Data for the bub3 strain (AID 167); settings: S. cerevisiae bub3 mutant strain, active compounds read high
In short: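 Part of a panel of yeast mutants defective in DNA damage repair or cell cycle regulation. Each strain is grown with compound, and inhibition is calculated relative to solvent-treated cultures.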

[11] = NCI Yeast Anticancer Drug Screen. Data for the mlh1 strain (AID 171);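 also: 0% = growth of vehicle-treated control cultures of the same strain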; settings: S. cerevisiae mlh1 strain growth inhibition, active compounds read high
In short: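 Inhibition values reflect reduced yeast growth in the presence of compound, referenced to vehicle controls, using a strain chosen for its alteration in DNA repair or cell cycle control.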

[12] = NCI Yeast Anticancer Drug Screen. Data for the sgs1 strain (AID 173);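 also: 0% = growth of vehicle-only control cultures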; settings: S. cerevisiae sgs1 mutant, active compounds read high
In short: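 Vehicle-treated cultures served as reference for growth inhibition of a yeast strain altered in DNA damage repair or cell cycle control after compound exposure.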

[13] = NCI Yeast Anticancer Drug Screen. Data for the mlh1 rad18 strain (AID 175); settings: S. cerevisiae mlh1 rad18 strain growth inhibition, active compounds read high
In short: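 Inhibition values reflect reduced growth of mutant yeast versus vehicle-treated controls following compound exposure; the mutations affect DNA damage repair.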

[14] = NCI Yeast Anticancer Drug Screen. Data for the rad18 strain (AID 177); settings: S. cerevisiae rad18 mutant growth inhibition, active compounds read high
In short: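 Steps: expose repair-mutant yeast to compound; measure growth; express as inhibition relative to vehicle control.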

[15] = NCI Yeast Anticancer Drug Screen. Data for the wt2 strain (AID 169);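 also: 0% = growth of vehicle-treated yeast cultures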; settings: S. cerevisiae wt2 strain growth inhibition, active compounds read high
In short: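 The panel's yeast strains carry defined changes in DNA repair or cell cycle genes. Each strain is grown with compound, and growth loss is scored relative to vehicle.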

[16] = at 5.0 µM (retest, dose inferred, filed as 0.5)
[17] = at 50.0 µM (retest, dose inferred, filed as 5.0)

Measured: growth inhibition

O=C1C=CC(=Nc2ccccc2)c2ccccc21
inactive: [1]; at 1.2 µM 1% | [1]; at 3.7 µM 5% | [1]; at 11.0 µM 20% | [1]; at 33.0 µM 55% | [2]; at 1.2 µM 8% | [2]; at 3.7 µM 12% | [2]; at 11.0 µM 21% | [2]; at 33.0 µM 38% | [2]; at 100.0 µM 45% | [3]; at 1.2 µM 3% | [3]; at 3.7 µM 8% | [3]; at 11.0 µM 28% | [3]; at 33.0 µM 53% | [4]; at 1.2 µM 3% | [4]; at 3.7 µM 15% | [4]; [16] -8% | [4]; at 11.0 µM 65% | [4]; at 50.0 µM 37.9% | [5]; at 1.2 µM 5% | [5]; at 3.7 µM 10% | [5]; [16] 22% | [5]; at 11.0 µM 19% | [5]; at 33.0 µM 28% | [5]; [17] 43% | [5]; at 50.0 µM 45.3% | [5]; at 100.0 µM 44% | [6]; at 1.2 µM -1% | [6]; at 3.7 µM 1% | [6]; at 11.0 µM 12% | [6]; at 33.0 µM 38% | [6]; at 100.0 µM 58% | [7]; [16] 30% | [7]; [17] 60% | [7]; at 50.0 µM 31.6% | [8]; at 1.2 µM -2% | [8]; at 3.7 µM -4% | [8]; at 11.0 µM 6% | [8]; at 33.0 µM 43% | [8]; at 100.0 µM 39% | [9]; [16] -17% | [9]; [17] 32% | [9]; at 50.0 µM 24.6% | [10]; at 1.2 µM 12% | [10]; at 3.7 µM 37% | [10]; [16] 65% | [10]; at 11.0 µM 62% | [11]; at 1.2 µM 3% | [11]; at 3.7 µM 5% | [11]; at 11.0 µM 20% | [11]; at 33.0 µM 67% | [12]; at 1.2 µM 5% | [12]; at 3.7 µM 12% | [12]; at 11.0 µM 29% | [12]; at 33.0 µM 60% | [13]; [16] 27% | [13]; at 50.0 µM 36.5% | [14]; at 1.2 µM 2% | [14]; at 3.7 µM 6% | [14]; at 11.0 µM 37%
active: [1]; at 100.0 µM 77% | [3]; at 100.0 µM 70% | [4]; at 33.0 µM 88% | [4]; [17] 70% | [4]; at 100.0 µM 85% | [10]; at 33.0 µM 84% | [10]; [17] 94% | [10]; at 50.0 µM 82.3% | [10]; at 100.0 µM 88% | [11]; at 100.0 µM 82% | [12]; at 100.0 µM 76% | [13]; [17] 87% | [14]; at 33.0 µM 84% | [14]; at 100.0 µM 80%

O=[N+]([O-])c1c(/C=N/Nc2ccccc2)oc(-c2ccc3c(c2)OCO3)c1-c1ccc2c(c1)OCO2
active: [1]; at 100.0 µM 88% | [4]; [16] 88% | [4]; [17] 88% | [4]; at 50.0 µM 80.3% | [4]; at 100.0 µM 86% | [5]; at 50.0 µM 88.2% | [5]; at 100.0 µM 81% | [6]; at 100.0 µM 91% | [7]; [16] 87% | [7]; [17] 87% | [7]; at 50.0 µM 83% | [8]; at 100.0 µM 77% | [10]; at 50.0 µM 82.5% | [15]; at 100.0 µM 88% | [11]; at 100.0 µM 73% | [12]; at 100.0 µM 89% | [13]; at 50.0 µM 84.2% | [14]; at 100.0 µM 87%
inactive: [1]; at 1.2 µM 0% | [1]; at 3.7 µM 6% | [1]; at 11.0 µM 20% | [1]; at 33.0 µM 67% | [2]; at 1.2 µM -1% | [2]; at 3.7 µM 0% | [2]; at 11.0 µM -1% | [2]; at 33.0 µM 19% | [2]; at 100.0 µM 62% | [3]; at 1.2 µM -4% | [3]; at 3.7 µM 1% | [3]; at 11.0 µM 11% | [3]; at 33.0 µM 31% | [3]; at 100.0 µM 46% | [4]; at 1.2 µM -1% | [4]; at 3.7 µM 2% | [4]; at 11.0 µM 7% | [4]; at 33.0 µM 56% | [5]; at 1.2 µM 0% | [5]; at 3.7 µM 0% | [5]; [16] 8% | [5]; at 11.0 µM 8% | [5]; at 33.0 µM 37% | [5]; [17] 8% | [6]; at 1.2 µM 0% | [6]; at 3.7 µM -2% | [6]; at 11.0 µM 2% | [6]; at 33.0 µM 20% | [8]; at 1.2 µM -1% | [8]; at 3.7 µM 4% | [8]; at 11.0 µM 9% | [8]; at 33.0 µM 46% | [10]; at 1.2 µM -9% | [10]; at 3.7 µM -8% | [10]; [16] -21% | [10]; at 11.0 µM 8% | [10]; at 33.0 µM 39% | [10]; [17] -21% | [10]; at 100.0 µM 60% | [15]; at 1.2 µM 0% | [15]; at 3.7 µM 1% | [15]; at 11.0 µM 5% | [15]; at 33.0 µM 44% | [11]; at 1.2 µM -3% | [11]; at 3.7 µM -2% | [11]; at 11.0 µM 3% | [11]; at 33.0 µM 36% | [12]; at 1.2 µM -2% | [12]; at 3.7 µM -2% | [12]; at 11.0 µM 7% | [12]; at 33.0 µM 65% | [13]; [16] 38% | [13]; [17] 38% | [14]; at 1.2 µM -8% | [14]; at 3.7 µM -5% | [14]; at 11.0 µM 8% | [14]; at 33.0 µM 69%
